# High-throughput results deposited in PubChem BioAssay by National Center for Advancing Translational Sciences (NCATS).
# HT1080 IDH1KD tx – kills HT-1080 cells with IDH1 knockdown | HT-1080 IDH1 knockdown viability, ATP luminescence, 48 h | Potency, µM (titrated, usually from 46.1 µM), for inactives: at the highest dose activity, negative = toxicity, most hits filed as cytotoxic | hit rate 2% among 360,000 | AID 686971;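 further: 0% = DMSO wells and -100% = cell-free medium wells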
#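 Assay cells: HT-1080 with IDH1 knockdown, 750 per well, RPMI/5% FBS. Exposure: 48 h at 37 °C following 2 h pre-incubation. Read: CellTiter-Glo luminescence; fitted concentration-response, curve class assigned.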
# SW480 rereplic – DNA re-replication induction in SW480 cells; Potency, µM (top dose mostly 46.1 µM), without a hit: top-dose re-replication activation, hits mostly activators; hit rate 1.8% among 340,000; SW480 DNA re-replication, Hoechst DNA content imaging, 48 h; further: % of control where 0% means no effect; nearly all actives have a fitted effect of over 55% in size
#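 Image-based read-out: total Hoechst fluorescence of nuclei (405 nm excitation, 500-530 nm emission), with hits raising the fraction of high-intensity nuclei. SW480 colon cells incubated 48 hr with compounds at 37 C.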
# KB-V1 MDR tox – KB-V1 MDR subline cytotoxicity | Potency, µM (top dose mostly 46.1 µM), most hits filed as cytotoxic | KB-V1 MDR cells viability, CellTiter-Glo, 72 h | hit rate 3.4% among 400,000; further: on the % scale 0 is the no-effect control and ±100 the full control effect; nearly all actives have a fitted effect of over 60% in size
#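 Compound-treated KB-V1 multidrug-resistant cells, 72 h, 37 degrees C; viability by CellTiter-Glo. Fitted qHTS curves give the values.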
# MCF10A rereplic – inducers of DNA re-replication in MCF 10A breast cells; MCF 10A DNA re-replication, Hoechst nuclear intensity, 48 h; AID 624296; Potency, µM (highest dose often 46.1 µM), without a hit: top-dose activity, positive = re-replication, actives largely listed as activators; hit rate 2.9% among 350,000; further: % of control where 0% means no effect; nearly all actives have a fitted effect of over 50% in size
# KB-3-1 tox – KB-3-1 parental cell cytotoxicity; KB-3-1 viability, CellTiter-Glo ATP luminescence, 72 h; Potency, µM (top dose mostly 46.1 µM), most hits filed as cytotoxic; hit rate 1.4% among 400,000; AID 1347075; further: on the % scale 0 is the no-effect control and ±100 the full control effect; nearly all actives have a fitted effect of over 60% in size
#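 Luminescent ATP read-out (CellTiter-Glo) measures survival of drug-naive KB-3-1 cells after 72 h compound exposure at 37 °C. Titration series was screened from lowest to highest concentration, with DMSO vehicle plates as background controls.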
# HT1080-NT tox – kills 2HG-producing HT-1080-NT fibrosarcoma cells. HT-1080-NT fibrosarcoma viability, CellTiter-Glo ATP luminescence, 48 h. Potency, µM (series often up to 46.1 µM), inactives show top-dose activity, negative = less viability, actives largely listed as cytotoxic. hit rate 1.6% among 360,000;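 further: NT is the 2HG producing partner of a matched IDH1 knockdown line; 0% = DMSO-treated cells and -100% = media-only wells without cells; nearly all actives have a fitted effect of over 55% in size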
#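 HT-1080-NT; 750 cells/well; 5% FBS RPMI; 48 h compound, 37 degrees C; CellTiter-Glo luminescence; curve fitting and curve-class assignment.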
# Active calls of the source: *; i = inactive; u = inconclusive; x = not tested or not shown; [ ] = remark or other dose. A selection: hits, their analogues and other compounds. The true share with any hit is near 7.9%. The call rests on the fitted dose curve; in most records, active means well fitted curve in the direction sought with a large enough effect; inconclusive means small, poorly fitted or top-dose-only effect, or another doubt; inactive means no such curve, though single readings can be large; an effect the other way counts as inactive or inconclusive. Potency means the concentration at half of the fitted maximal effect.
SMILES,HT1080 IDH1KD tx,SW480 rereplic,KB-V1 MDR tox,MCF10A rereplic,KB-3-1 tox,HT1080-NT tox
CCC(=O)Nc1ccc(C=C(C(C)=O)C(C)=O)cc1,2%,-3%,i,16µM*,u,0%
COc1ccc(-c2[nH]nc3nc(-c4cc(Br)ccc4OC)cc(C(=O)O)c23)cc1,x,x,u,x,i,x
CC(C)CCNC(=O)Nc1ccc2c(c1)N(C)C(=O)c1ccccc1S2,x,x,i,x,u,x
Cc1ccc(OC(F)F)c(NC(=O)Nc2cccc(C(F)(F)F)c2)c1,u,11µM*,u,u,u,u
Cc1cc(/C=C/C#N)cc(C)c1Nc1nc(Nc2ccc3n[nH]nc3c2)c2[nH]cnc2n1,x,x,i,x,i,x
O=C(Nc1ncccn1)C1c2ccccc2Oc2ccccc21,3%,6%,u,2%,i,5%
COc1ccccc1NC(=O)Nc1nc(C(N)CCc2ccccc2)cs1 (stereo not given),u,x,i,x,i,23µM*
CCOc1ccc(OCC)c(NC(=O)C(NS(=O)(=O)c2cccs2)c2ccccc2)c1 (stereo not given),x,x,u,x,i,x
CN(C)c1ccc(CNCCC(Cc2ccccc2)c2ccco2)cc1 (stereo not given),23µM*,u,u,u,u,18µM*
CN(Cc1ccccc1)C(=O)c1[nH]cnc1C(=O)Nc1nccs1,7%,-8%,i,u,i,12%
COc1ccccc1-c1sc2cc3c(cc2c1-c1ccc(OCCN2CCOCC2)cc1)OCO3,-24%,5%,i,4%,i,-17%
CCn1c(SCC(=O)Nc2ccc3c(c2)c2ccccc2n3CC)nnc1-c1ccco1,0%,5%,i,11%,i,u
CCOC(=O)c1ccccc1NC1(c2ccc(OC)cc2)C(=O)c2ccccc2C1=O,x,x,i,x,i,x
Oc1ccccc1/C=N/NC(=S)NC1CC2C=CC1C2 (stereo not given),u,26%,i,10µM*,u,u
CCC(C)c1ccc(NC(=S)NCc2ccccc2OC)cc1 (stereo not given),-20%,11%,u,18µM*,i,-27%
COc1ccc(/C=N/NC(=O)c2ccc(COCC(F)(F)C(F)F)cc2)cc1,-8%,-19%,u,-28%,i,4%
CCC(C)N(C(=O)c1csnn1)C(C(=O)NCc1ccc(F)cc1)c1ccco1 (stereo not given),4%,-5%,16µM*,5%,i,2%
Cc1c(Cl)cccc1Nc1ccccc1C(=O)O,-12%,-3%,i,u,i,7%
Cc1ccc(-c2nnn3c2nc(NC2CCC(C)CC2)c2ccccc23)cc1 (stereo not given),x,x,i,x,i,x
O=C(NCCC1=CCCCC1)C1CCC(CNc2nc(=S)[nH]c3ccccc23)CC1 (stereo not given),-9%,10%,21µM*,26µM*,u,-2%
O=C(/C=C/c1ccco1)Nc1cccc(NC(=O)/C=C/c2ccco2)n1,12%,2%,i,u,i,0%
CCOCCCNC(=O)c1c(N)n(-c2ccc3c(c2)OCO3)c2nc3ccccc3nc12,-1%,9.2µM*,i,23µM*,i,7%
N#C/C(=N\Nc1cccc([N+](=O)[O-])c1)C(=O)c1ccc(Br)cc1,2.6µM*,5%,1.5µM*,u,3.7µM*,5.8µM*
Cc1ccc(-c2nc3ccccc3o2)cc1NC(=S)NC(=O)c1cccs1,3%,-5%,i,u,i,15%
Cc1ccc(C(=O)Nc2nnc(SCC(=O)N3CCCc4ccccc43)s2)cc1,-6%,4%,23µM*,u,i,0%
SMILES,HT1080 IDH1KD tx,SW480 rereplic,KB-V1 MDR tox,MCF10A rereplic,KB-3-1 tox,HT1080-NT tox
OCC1(Cc2ccccc2)CCN(Cc2cnc(-c3ccc(Cl)cc3)nc2)CC1,26µM*,-2%,u,u,u,u
O=C(NCCCc1nc2ccccc2n1Cc1ccc(Cl)cc1)C1CCCCC1,x,x,i,x,i,x
CCc1nnc(NC(=O)c2oc3cc(C)c(C)cc3c2C)s1,u,0.52µM*,i,5%,u,u
C=C[C@H](CC(C)C)N(Cc1ccccc1)S(=O)(=O)N(Cc1ccccc1)[C@@H](C=C)CC(C)C,14%,-3%[9.22 µM],i,9.2µM*,i,1%
Nc1nc2c(-c3ccc(Br)cc3)nnn2c2ccccc12,-4%,10µM*,i,5.2µM*,i,-2%
O=C(c1ccccc1Cl)N1CCN(CCc2ccccn2)CC1,x,x,i,x,i,x
CCc1nnc(NC(=O)CSc2nnc(COc3ccccc3)n2-c2ccc(C)cc2)s1,4%,6%,i,5%,i,9%
COc1ccc(-c2nnn(CC#N)n2)cc1OC,2%,-8%,i,-3%,i,4%
COc1ccc(-c2noc(-c3ccc(N4CCN(c5ccc(OC)cc5)CC4)c([N+](=O)[O-])c3)n2)cc1,x,x,i,x,i,x
CSc1nsc(/C=C/Nc2ccc(C(=O)O)cc2)c1C#N,1%,u,i,5.2µM*,i,-1%
Cc1ccc(NS(=O)(=O)c2ccc(C(=O)N3CCN(S(=O)(=O)c4ccccc4)CC3)cc2)cc1,-12%,26µM*,u,7%,u,-1%
COc1ccc(C(=O)CN2CCN(c3ccc(Cl)cc3)CC2)cc1OC,-3%,19%,i,13%,i,-1%
C=CCC[C@@H](Cc1ccc(F)cc1)C(=O)OC[C@@H]1CCCN1C(=O)[C@@H](CC=C)CC(=O)N[C@@H](CO)Cc1ccccc1,-1%,10%,i,18%,16µM*,-26%
O=C(NCc1ccccc1)c1ccc(CS(=O)Cc2cccc(Cl)c2)o1 (stereo not given),1%,x,i,x,i,5%
CC(=O)c1ccc(NC(=O)Cn2c(=O)n(Cc3ccco3)c(=O)c3sc4ccccc4c32)cc1,x,x,i,x,i,x
O=C(Nc1cccc(Cl)c1)c1ccc(NCC2CCCO2)c([N+](=O)[O-])c1 (stereo not given),0%,-89%,i,19%,i,-6%
CC(=O)Nc1c(Br)cc2c(c1Br)Cc1cc([N+](=O)[O-])ccc1-2,0%,4.1µM*,u,u,i,-14%
Clc1ccc(C[n+]2csc3ccccc32)cc1,-9%,-706%,23µM*,-1%,i,-4%
CCCc1nc2ccccc2c(C(=O)OCC(=O)Nc2cccc(S(=O)(=O)N3CCOCC3)c2)c1CC,u,11%,u,u,u,u
Cn1c(=O)c2c(ncn2CC(=O)Nc2cccc(Cl)c2Cl)n(C)c1=O,x,x,i,x,i,x
COc1cc(NC(=O)c2ccccc2)c(OC)cc1NC(=O)Cc1ccc(Br)cc1,-2%,u,i,12µM*,i,1%
